Results as given in PubChem BioAssay AID1347145 (National Center for Advancing Translational Sciences (NCATS), 2019).
Inconclusive results are not listed. Activity calls are given as the source filed them. Calls follow the shape of the dose curve; as a rule, active = well fitted inhibition curve with a large enough effect; inconclusive = small, poorly fitted or top-dose-only effect; inactive = no such curve, though single readings can be large or run the other way.

target: N-terminal Xaa-Pro-Lys N-methyltransferase 1 (Homo sapiens) (UniProt Q9BV86); experiment: qHTS Assay for Inhibitors of N-terminal methyltransferase 1 (NTMT1): MTaseGlo Assay Confirmatory Screen, Round 1; conditions: Recombinant NTMT1, MTase-Glo SAH luminescence; series mostly up to 57.1 µM; activity change, negative = inhibition: at the top concentration
Sequence (Q9BV86 whole entry, looked up): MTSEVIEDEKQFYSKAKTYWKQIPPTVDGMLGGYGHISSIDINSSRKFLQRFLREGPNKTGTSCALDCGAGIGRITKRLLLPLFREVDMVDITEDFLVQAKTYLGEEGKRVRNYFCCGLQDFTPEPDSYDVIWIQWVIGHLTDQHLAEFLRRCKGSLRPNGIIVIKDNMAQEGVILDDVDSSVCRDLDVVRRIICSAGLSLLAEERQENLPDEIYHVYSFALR
Excerpt: Assay Submitter (PI): Rong Huang Ph.D, Purdue University, West Lafayette, IN 47907 The N-terminal methytransferase 1 is the first methyltransferase that methylates protein alpha-N-amines and plays an important role in regulating cell mitosis, chromatin interactions and DNA repair. It is observed to be over-expressed in various cancer patient tissues like malignant melanoma and colorectal cancer tissues. Knockdown of NTMT1 in cancer cells causes cell mitotic defects and enhances sensitivity to DNA damaging chemotherapeutics. […] These critical cellular processes in which NTMT1 is implicated, coupled with emerging links to cellular dysfunction, strengthen the inference that NTMT1 is a compelling novel anticancer target. Progress have been made in understanding the molecular properties of NTMT1 and the biological consequences of protein alpha-N-terminal methylation, but there are no specific small molecule probes available for NTMT1 to fully characterize its MTase activity. To address this unmet need, a panel of assay is created and established to enable quantitative high-throughput screening (qHTS) for novel, potent, and selective small molecule NTMT1 inhibitors. Two orthogonal qHTS that use different reagents (ThioGlo vs. MTaseGlo) are developed for primary robotic screening against the NCATS chemical library of more than 400,000 small molecules. Identified inhibitors are reacquired, validated, and further characterized. MTaseGlo Assay is a luminescence screen that measure the activity of methyltransferases based on the reaction product S-adenosyl homocysteine (SAH). The substrate SAM is converted to SAH upon enzyme activation. MTase-Glo reagent and detection solution convert SAH to ATP and measure the light from the luciferase reaction. […] Early Translation Branch (ETB) National Center for Advancing Translational Sciences (NCATS) National Institute of Health (NIH)
Materials: NTMT1 enzyme, substrate SPKRIA, control peptide RCC1-6 is provided by the Huang laboratory. MTaseGlo Assay: In brief, 3 µL of enzyme mixture (final concentrations of 125 nM and 100 µM for NTMT1 and SAM, respectively) into all wells of a 1,536-well solid-bottom white plate (Greiner Bio One, Monroe, NC). 23 nL of DMSO or Ac-RCC1-10 (final concentration range 234 nM to 143 microM) was transferred via Wako Pin-tool (Wako Automation, Richmond, VA) and incubated (RT) for ~15 minutes. Next, 1 µL of substrate (final concentration 1 µM) or buffer was dispensed, and the reaction proceeded for 30 minutes (RT, protected from light) followed by a 1 microL addition of [5X] MTase-Glo Reagent(R). Samples were incubated (RT, protected from light) for 30 minutes to allow for SAH to be converted to ADP, followed by a 5 microL addition of [1X] MTase-Glo Detection Solution(R) to allow for ADP to be converted to ATP, which was then detected with a luciferase reaction. Samples were centrifuged for 15 seconds at 1,000 RPM's, followed by a RT incubation for 30 minutes. Plates were then read using Luminescence optics on a ViewLux detector. Data were normalized to no-enzyme (0% activity) and no-inhibitor (DMSO; 100%) controls, and the resulting percent inhibition data were fitted to a 4-parameter Hill equation using Graphpad Prism.
Potency is read from the fitted curve at half-maximal effect.

Activity change, negative = inhibition, inactive:
Nc1ncnc2c1ncn2[C@@H]1O[C@H](CSCC[C@H](N)C(=O)O)[C@@H](O)[C@H]1O 533%
Nc1ncnc2c1ncn2[C@@H]1O[C@H](COP(=O)(O)OP(=O)(O)O)[C@@H](O)[C@H]1O 7.5%
CSCC1OC(n2cnc3c(N)ncnc32)C(O)C1O (stereo not given) -5.25%
COC1C(CO)OC(n2cnc3c(=O)[nH]cnc32)C1O (stereo not given) -3.11%
OC[C@@H]1O[C@@H](n2cnc3c(NC4CCCC4)ncnc32)[C@H](O)[C@H]1O 7.9%
CNc1ncnc2c1ncn2[C@@H]1O[C@H](CO)C(O)[C@H]1O (stereo not given in full) 215%
COc1cc2nc(N3CCCN(C)CC3)nc(NC3CCCCC3)c2cc1OC 41.1%
CNc1ncnc2c1ncn2[C@@H]1O[C@H](CO)[C@@H](O)[C@H]1O 239%
Nc1nc2c(ncn2[C@@H]2O[C@H](CO)[C@@H](O)[C@@H]2O)c(=O)[nH]1 1.02%
COc1cc2c(NC3CCN(C)CC3)nc(N3CCCN(C)CC3)nc2cc1OCCCCCN(C)C -10.4%
CO[C@@H]1[C@@H]2OP(=O)(O)OC[C@H]2O[C@H]1n1c(Sc2ccc(Cl)cc2)nc2c(N)ncnc21 -3.23%
COc1cc2nc(NC3CCN(C)CC3)nc(N3CCCN(C)CC3)c2cc1OC -9.95%
COc1cc2nc(N3CCN(C)CC3)nc(NCCCN(C)C)c2cc1OC -3.31%
COc1cc2nc(N3CCCCC3)nc(NC3CCN(Cc4ccccc4)CC3)c2cc1OC -12.7%
COc1cc2c(NC3CCN(C(C)C)CC3)nc(N3CCC(N4CCCC4)CC3)nc2cc1OCCCN1CCCCC1 -5.53%
C=C1OC(CO)(n2cnc3c(N)ncnc32)C(O)C1O (stereo not given) 5.77%
Nc1ncnc2c1nc(Br)n2C1OC(CO)C(O)C1O (stereo not given) -7.93%
Nc1ncnc2c1ncn2[C@@H]1O[C@H](C(=O)NC2CC2)[C@@H](O)[C@H]1O 4.71%
COc1cc2nc(N3CC[C@@H](N(C)C)C3)nc(NC3CC3)c2cc1OC 17.4%
COC1C(O)C(CO)OC1n1cnc2c(NC3CCCCC3)ncnc21 (stereo not given) -3.48%
Nc1ncnc2c1ncn2[C@@H]1O[C@H](C[C@@H](N)CC[C@H](N)C(=O)O)[C@@H](O)[C@H]1O 3.5%
CNc1nc(NC2CC2)c2cc(OC)c(OC)cc2n1 3.67%
Nc1nc(=S)c2ncn([C@H]3O[C@@H](CO)[C@@H](O)[C@@H]3O)c2[nH]1 4.07% [at 27.6 µM]
CCC(CC)n1ccc2c(C(=O)NCc3c(C)cc(C)[nH]c3=O)cc(C#N)cc21 14.8%
COc1cc2nc(N3CCOCC3)nc(NC3CC3)c2cc1OC -4.12%
Cc1cc(C)c(CNC(=O)c2cc(-c3ccc(CN4CCOCC4)cc3)cc3c2cnn3C2CCCC2)c(=O)[nH]1 -3.08%
CNc1nc(N2CCCN(C)CC2)nc2cc(OC)c(OC)cc12 8.27%
COc1cc2nc(N3CCN(C)CC3)nc(NCCC3CC3)c2cc1OC -15%
Nc1ncnc2c1ncn2[C@@H]1O[C@H](CO)[C@@H](O)[C@@H]1O 3.03%
Nc1ncnc2c1ncn2[C@@H]1O[C@H](COP(=O)(O)OP(=O)(O)OP(=O)(O)OP(=O)(O)OC[C@@H]2O[C@H](n3cnc4c(N)ncnc43)[C@@H](O)[C@H]2O)[C@@H](O)[C@H]1O 1000%
COc1cc2nc(N3CCN(C)CC3)nc(NC3CCCC3)c2cc1OC -13.3%
CNC(=O)[C@H]1O[C@H](n2cnc3c(NCc4cccc(I)c4)nc(Cl)nc32)[C@@H](O)[C@@H]1O 1.27%
COc1cc2nc(N3CCN(C)CC3)nc(NC3CCN(C)CC3)c2cc1OC -8.09%
Nc1ncnc2c1ncn2C1CC(O)C(CO)O1 (stereo not given) 25.8%
NCCNC(=O)Cc1ccc(NC(=O)Cc2ccc(Nc3ncnc4c3ncn4[C@@H]3O[C@H](CO)[C@@H](O)[C@H]3O)cc2)cc1 -4.61%
NC(=S)c1ccc[n+]([C@@H]2O[C@@H](COP(=O)([O-])OP(=O)(O)OC[C@H]3O[C@@H](n4cnc5c(N)ncnc54)[C@H](OP(=O)(O)O)[C@@H]3O)C(O)C2O)c1 (stereo not given in full) 11.4%
COc1cc2nc(N3CCCN(C)CC3)nc(NC3CCOCC3)c2cc1OC 10.6%

Potency, active:
OC[C@H]1O[C@@H](n2cnc3cncnc32)[C@H](O)[C@@H]1O 13.7 µM

Potency, inactive:
Nc1nc(Cl)nc2c1ncn2[C@H]1C[C@H](O)[C@@H](CO)O1
C[S+](CC[C@H](N)C(=O)O)C[C@H]1O[C@@H](n2cnc3c(N)ncnc32)[C@H](O)[C@@H]1O (stereo not given in full)
